# Compound activity deposited in PubChem by several laboratories.
# Shown are actives, neighbours in structure and some others; about 4% of the full set was active somewhere.
# Beta cell apopt – blocks beta cell apoptosis; INS-1E cytokine-induced death, ATP luminescence, 48 h; percent of positive-control rescue, neutral wells zero; protection from apoptosis, % (concentration not given with the values); 300,000 tested, 0.8% active; AID 435005;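 active = Every replicate reaches about 75%, or at least half do and their mean reaches it too, limit read from the data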;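 note: 0% = cytokine-treated negative control wells and 100% = positive control rescue; higher means more ATP so stronger rescue from cytokine killing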
# Mdm2-MdmX inh – disrupts the human Mdm2-MdmX interaction. O15151+Q00987. SaOS-2 split-luciferase Mdm2/MdmX complementation, luminescence. inhibition, % at 8 µM. 330,000 tested, 3% active. AID 485346;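 active = inhibition of at least 50% at 8 µM in the primary screen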
# Gli-Sufu block – Gli-Sufu pathway antagonism; Sufu-KO-LIGHT fibroblasts, Gli luciferase reporter luminescence; inhibition, % at 5 µM; 340,000 tested, 0.74% active; AID 588413;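 active = inhibition above about 55%, limit read from the data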;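 note: 0% = DMSO-treated cells and 100% = wells with medium but no cells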
# Jurkat NFkB inh – inhibitors of the PMA/ionomycin-induced NF-kB reporter in Jurkat cells; AID 435003; inhibition, % at 4 µM; PMA/ionomycin-induced NF-kB luciferase reporter, luminescence; 330,000 tested, 0.53% active; in the data active = inhibition above about 50%
# 697 NFkB inh – lowers PMA/ionomycin-induced NF-kB signal in 697 B cells; 330,000 tested, 0.33% active; 697 B-cell NF-kB luciferase reporter, 16 h; inhibition, % at 4 µM; in the data active = inhibition above about 35%
# Gli antag conf – confirmation of Gli-SUFU pathway antagonists. inhibition, % at 5 µM. shares compounds with Gli-Sufu block. AID 602428. Sufu-KO-LIGHT cells, Gli luciferase reporter, luminescence. 2,500 tested, 40% active;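 active = mean inhibition at 5 µM reaching about 45%, limit read from the data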;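 note: plate controls were DMSO-treated cells for no effect and wells lacking cells for full effect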
# Gli cytotox – cytotoxic in Gli-SUFU antagonist counter-screen; AID 651994; shares compounds with Gli-Sufu block; 2,500 tested, 32% active; cytotoxicity, % at 5 µM; Sufu-KO-LIGHT cells cytotoxicity, ATP luminescence;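 active = mean cytotoxicity at 5 µM above about 25%, limit read from the data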;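 note: cells exposed to compound overnight for roughly 16 to 18 hours; plate controls were DMSO wells with cells for no effect and medium without cells for full effect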
# Wnt3a cs – inhibits Wnt3a reporter, counter-screen for Gli-SUFU antagonists; shares compounds with Gli-Sufu block; Wnt-LIGHT cells, Wnt3a-driven luciferase reporter, luminescence; inhibition, % at 6.25 µM; 2,500 tested, 20% active; AID 651995;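 active = mean inhibition above about 25%, limit read from the data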
# * = called active by the depositor; / = not tested or not shown.
SMILES,Beta cell apopt,Mdm2-MdmX inh,Gli-Sufu block,Jurkat NFkB inh,697 NFkB inh,Gli antag conf,Gli cytotox,Wnt3a cs
O=C(COC(=O)c1cc(-c2cccs2)nc2ccccc12)NC1CCS(=O)(=O)C1 (centres undefined),2.4,19.7,-11.9,8.6,3.2,/,/,/
C[C@H](CO)N1C[C@H](C)[C@@H](CN(C)C(=O)Nc2ccc(F)cc2)Oc2ccc(NS(C)(=O)=O)cc2C1=O,-3.4,-19.7,-8.3,8.3,4.8,/,/,/
CCOC(=O)C1(CCc2ccccc2)CCN(Cc2cc(OC)c(OC)cc2OC)CC1,/,9.0,60.2*,28.7,-12.7,18.4,14.8,-42.6
Cc1csc(=Nc2cccnc2)n1Cc1ccco1,/,5.3,55.5*,8.2,0.5,4.4,-0.5,-22.1
Cc1ccc(-c2cc(C(F)F)n3ncc(C(=O)N4CCCCC4c4cccnc4)c3n2)cc1 (centres undefined),3.5,28.6,8.0,4.4,1.0,/,/,/
O=C(NCc1cccnc1)c1ccc(COc2ccc3c(c2)CCC3)o1,27.4,-1.2,-26.7,38.9,-110.4,/,/,/
C[C@H]1CN([C@@H](C)CO)C(=O)Cc2cc(NC(=O)C3CC3)ccc2O[C@H]1CN(C)Cc1ccc(C(=O)O)cc1,0.3,-1.8,-7.1,9.8,0.5,/,/,/
Cc1ccc(NC(=O)CSc2n[nH]c(-c3ccco3)n2)c(C)c1,-6.0,-5.0,56.6*,-63.2,-3.4,21.2,-2.9,-17.7
COc1ccc(Nc2nc(N3CCOCC3)nc(N3CCOCC3)n2)c(OC)c1,-2.1,20.6,59.4*,-16.0,10.0,42.2,-5.2,14.7
COC(=O)c1cc(C(=O)N2CCN(c3ncccn3)CC2)cc([N+](=O)[O-])c1,4.6,-13.6,-8.0,8.6,4.8,/,/,/
CCn1cc[n+](C)c1P(c1ccccc1)c1ccccc1,13.8,6.6,50.6,8.3,13.3,55.2*,13.0,23.2
N#CC1C=Cc2c(ccc3ccccc23)N1C(=O)c1ccccc1 (centres undefined),/,/,51.0,/,/,61.0*,57.3*,6.6
O=C(CN1C(=O)COc2ccc(S(=O)(=O)N3CCCCC3)cc21)NCc1ccc(Cl)cc1,-0.8,34.7,59.4*,31.9,-2.4,7.9,25.1*,-28.6
Cn1c(C(=O)NCC2CCCO2)cc2oc3ccccc3c21 (centres undefined),-4.0,-102.9,-98.3,-97.2,-128.9,/,/,/
Cc1nc2cccc(C)n2c(=O)c1Cl,-2.5,7.3,55.7*,2.9,26.3,10.0,15.6,7.2
FC(F)(F)c1cnc(Sc2nnc(-c3cccs3)n2CC2CCCO2)c(Cl)c1 (centres undefined),1.4,13.8,51.0,-5.2,5.2,11.1,23.5,-27.9
COc1ccc(NC(=O)Cc2nnc(SCC(=O)Nc3nccs3)n2C)cc1,-7.0,6.8,16.5,1.9,13.5,/,/,/
CC1(C)Cc2c(c(N3CCOCC3)nc3snc(Br)c23)CO1,7.6,20.2,-6.9,4.6,-1.9,/,/,/
C=CCN1C(=O)CSc2ccc(C(=O)NC(C)c3ccccc3)cc21 (centres undefined),-0.8,14.0,-7.8,7.8,6.3,/,/,/
Cc1cc(N2C(=O)c3ccc(C(=O)Nc4ccc(CC(=O)O)cc4)cc3C2=O)no1,-2.3,0.0,-15.5,-2.0,6.1,/,/,/
CC(=O)N(c1ccc(Cl)cc1)c1c[nH]c2ccccc12,/,-5.4,55.7*,17.2,4.7,13.6,7.5,-11.3
Cc1cc(C)nc(SCC(=O)Nc2ccc(N3CCOCC3)c(Cl)c2)n1,/,18.7,53.3,23.9,-19.5,45.1*,21.0,-24.0
O=C1COc2ccc(S(=O)(=O)N3CCCCCC3)cc2N1,-5.5,18.5,0.4,-9.0,9.5,/,/,/
CCCCNC(=O)CSc1nc(N)c(C(=O)Nc2ccc(OC)cc2)s1,-11.4,5.0,-12.3,-3.2,-2.9,/,/,/
Cc1ccc(NC(=O)CSc2nc(=O)n(CCCN(C)C)c3c2CCC3)c(C)c1,-2.4,12.8,8.3,4.7,-20.7,/,/,/
SMILES,Beta cell apopt,Mdm2-MdmX inh,Gli-Sufu block,Jurkat NFkB inh,697 NFkB inh,Gli antag conf,Gli cytotox,Wnt3a cs
CCOC(=O)N1CCN(CC(=O)Nc2ccccc2C(=O)Nc2ccccc2)CC1,-4.2,20.0,-6.5,19.4,4.3,/,/,/
COC(=O)C1=C(C)N(Cc2ccccc2)C(=NCc2ccco2)N[C@H]1c1cccc(F)c1,-2.7,41.5,14.7,5.0,13.7,/,/,/
O=C(c1ccccc1)n1c(=O)cc[nH]c1=O,-3.6,11.3,-15.9,1.5,1.0,/,/,/
O=C(Nc1nc2ccccc2[nH]1)c1ccccc1OC(F)F,10.7,-63.8,-98.7,-72.3,-176.3,/,/,/
Cc1nc2sccn2c1-c1csc(NCc2ccccc2)n1,51.6,14.4,55.7*,18.9,-40.7,50.0*,22.0,15.9
CCc1nc(SCC(=O)Nc2nnc(CC)s2)c2c(=O)n(C)c(=O)n(C)c2n1,-2.6,28.2,41.6,0.3,-16.2,/,/,/
CC(NC(=O)CN(C)Cc1nc2ccccc2c(=O)[nH]1)c1ccccc1 (centres undefined),-2.5,6.0,0.1,0.3,1.5,/,/,/
CCOc1ccc(CCNC(=O)CCC(=O)Nc2ccc3nc(N4CCN(C)CC4)cc(C)c3c2)cc1OCC,-0.8,12.0,3.5,-24.2,-91.5,/,/,/
CSc1nnc(-c2ccc([N+](=O)[O-])cc2)o1,1.6,14.5,93.3*,1.6,-3.2,24.0,0.1,0.9
CN(Cc1ccccc1)S(=O)(=O)c1ccc(Cl)c(C(=O)NCCCN2CCOCC2)c1,-4.2,8.2,7.3,-10.1,-33.5,/,/,/
CC1=NN(c2ccccc2)C(=O)/C1=C/N(C)C,-2.5,-32.3,-7.1,1.3,14.7,/,/,/
Cc1cccc(C(=O)NC2CCN(C(=O)Nc3ccccc3C)CC2)c1,5.4,10.4,66.7*,1.4,6.3,24.2,0.4,3.5
COc1ccc(CN2CCSCC2)c(OC)c1C,-9.4,14.7,58.9*,-7.5,14.6,16.9,13.2,-6.6
CCOC(=O)C1(CCOc2ccccc2)CCN(Cc2ccccc2O)CC1,8.1,/,3.0,/,/,/,/,/
Cc1ccc(N(CC(=O)NCc2ccc(F)cc2)S(=O)(=O)c2c(C)n[nH]c2C)cc1,4.1,19.8,73.2*,-4.6,-46.6,14.0,7.3,-48.9
C[N+]1=C(/C=C/Nc2ccccc2Cl)C(C)(C)c2ccccc21,98.9*,-13.3,56.2*,13.2,-26.7,52.2*,38.5*,-8.4
CCN(CC)S(=O)(=O)c1ccc(O)c(C(=O)OCC(=O)NC23CC4CC(CC(C4)C2)C3)c1,-7.0,28.4,5.1,-7.3,4.9,/,/,/
CCCCC(NC(=O)c1ccc(C#N)cc1)C(=O)NCCC (centres undefined),-1.8,16.9,-13.2,-4.8,-2.1,/,/,/
CCCN1CCC(=O)N([C@H](CSc2ccc(OC)cc2)Cc2ccccc2)CC1,10.2,-23.8,52.5,12.7,11.1,48.4*,18.1,10.2
